A selection: hits, their analogues and other compounds. The true share with any hit is near 3%.
FBA Mtb inh: inhibitors of M. tuberculosis fructose-bisphosphate aldolase | P9WQA3 | purified M. tuberculosis FBA, fluorescence read-out | inhibition, % at 1 µM | actives 2.3% (n = 360,000) | AID 588726; in the data active = inhibition above about 27%;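 also: 0% = vehicle and 100% = reference inhibitor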
Target sequence (P9WQA3 whole entry, looked up): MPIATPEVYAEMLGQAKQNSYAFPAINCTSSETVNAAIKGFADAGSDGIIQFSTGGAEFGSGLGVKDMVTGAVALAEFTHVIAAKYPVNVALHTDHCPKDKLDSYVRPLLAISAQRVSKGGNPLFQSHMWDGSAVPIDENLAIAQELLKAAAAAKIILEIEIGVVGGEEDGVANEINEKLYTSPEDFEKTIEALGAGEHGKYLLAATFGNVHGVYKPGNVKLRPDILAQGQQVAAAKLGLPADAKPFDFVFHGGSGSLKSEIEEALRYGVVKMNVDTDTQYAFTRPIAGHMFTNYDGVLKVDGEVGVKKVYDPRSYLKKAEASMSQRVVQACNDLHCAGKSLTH
BH1578 lux ind: induces V. cholerae light production without autoinducers. V. cholerae BH1578 lux reporter, luminescence, 6 h. activation, % at 18.7 µM. actives 0.16% (n = 350,000). AID 588436; in the data active = activation mostly above about 9.7%, no sharp cut-off
BioA inh: BioA (M. tuberculosis) enzyme inhibition; purified M. tuberculosis BioA enzyme, plate reader; inhibition, % at 9.99 µM; actives 0.096% (n = 360,000); AID 602481; in the data active = inhibition above about 40%
GDH-TPI counter: counter-screen for M. tuberculosis FBA inhibitors: GDH-TPI coupled enzymes. GDH-TPI coupled enzyme counterscreen, NADH absorbance. inhibition, % at 4.8 µM. actives 1.2% (n = 360,000); in the data active = inhibition above about 30%;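 also: 0% = DMSO wells and 100% = wells lacking the enzyme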
Numbers without * were called inactive.

CN1CCN(c2ccc(NC(=S)NC(=O)/C=C/c3ccco3)cc2)CC1 was read as FBA Mtb inh -2, BH1578 lux ind 0, BioA inh -2 and GDH-TPI counter 31*.
Cc1cccc(-c2ccc([C@H]3[C@H](CO)N4CCCCN(Cc5ccncc5)C[C@@H]34)cc2)c1 was read as BioA inh -1.
For Cc1noc(C)c1NC(=O)N(C)C[C@H]1Oc2cc(C#CCC3CCCC3)ccc2S(=O)(=O)N([C@@H](C)CO)C[C@H]1C the results were BioA inh 1.
Screening CCCc1cc(=O)oc2c(C)c(O[C@@H]3O[C@H](CO)[C@@H](O)[C@H](O)[C@H]3O)ccc12 returned FBA Mtb inh 3, BH1578 lux ind inactive, BioA inh 0 and GDH-TPI counter 12.
C[C@@H]1CN([C@@H](C)CO)C(=O)c2cccc(NC(=O)C3CC3)c2O[C@@H]1CN(C)C(=O)Nc1ccc2c(c1)OCO2 was read as BioA inh -4.
For Cc1nc2cc(NC(=O)N3CCCCC3)ccc2n1C the results were FBA Mtb inh -1, BH1578 lux ind 0, BioA inh 0 and GDH-TPI counter -3.
Screening CCc1ccc2oc(-c3ccc(OC)cc3)cc(=Nc3cccc(C(=O)O)c3)c2c1 returned FBA Mtb inh active, BH1578 lux ind 0, BioA inh 4 and GDH-TPI counter 22.
Cn1c(=O)c2c(nc(N/N=C/c3ccco3)n2C)n(C)c1=O was read as FBA Mtb inh 1, BH1578 lux ind 0, BioA inh 0 and GDH-TPI counter 56*.
For Cc1cccn2c(=O)c3cc(C(=O)NCC4CCCO4)c(=N)n(CC4CCCO4)c3nc12 (centres undefined) the results were FBA Mtb inh active, BH1578 lux ind 0, BioA inh 0 and GDH-TPI counter 6.
`Cc1ccc(S(=O)(=O)Nc2ccc3c(c2)C(=O)N([C@H](C)CO)C[C@@H](C)[C@H](CN(C)C)OCCCC[C@@H](C)O3)cc1` gave BioA inh -1.
For COc1ccc(-c2cc(=Nc3ccc(C(=O)O)cc3)c3cc(C)ccc3o2)cc1 the results were FBA Mtb inh active, BH1578 lux ind 0, BioA inh -2 and GDH-TPI counter 9.
Screening Cc1cc(=O)oc2cc(OCC(=O)N3CCN(C(C)c4ccccc4)CC3)c(Cl)cc12 (centres undefined) returned FBA Mtb inh active, BH1578 lux ind inactive, BioA inh 1 and GDH-TPI counter 3.
Cc1ccc(-c2cc(-c3ccco3)c(C#N)c(=O)[nH]2)cc1 was read as FBA Mtb inh 124*, BH1578 lux ind -1 and GDH-TPI counter 26.
Screening Cc1ccc(NC(=O)Cn2cnc3c(oc4nc5c(cc43)COC(C)(C)C5)c2=O)cc1 returned FBA Mtb inh 6, BH1578 lux ind inactive and GDH-TPI counter 4.
Screening CCn1c(SCC(=O)Nc2ccc(C)cc2)nc2nc3c(cc2c1=O)COC(C)(C)C3 returned FBA Mtb inh 1, BH1578 lux ind 0, BioA inh -5 and GDH-TPI counter 31*.
`C[C@@H]1CN([C@H](C)CO)C(=O)c2cc(NS(C)(=O)=O)ccc2O[C@H]1CN(C)S(=O)(=O)c1cn(C)cn1` gave BioA inh -1.
Screening C[C@@H]1CN([C@H](C)CO)C(=O)Cc2cc(NC(=O)c3ccncc3)ccc2O[C@H]1CN(C)S(C)(=O)=O returned BioA inh 0.
Screening CC(=O)Nc1ccc(/C=N/NC(=O)c2cccc(S(=O)(=O)N3CCOCC3)c2)cc1 returned FBA Mtb inh 1, BH1578 lux ind 0 and GDH-TPI counter 36*.
For COc1cc(/C=C2\SC(=O)NC2=O)ccc1OCC(=O)N1CCOCC1 the results were FBA Mtb inh 2, BH1578 lux ind -3, BioA inh -2 and GDH-TPI counter 37*.
Screening N#C/C(=C\c1ccc(Cl)cc1)c1nc2ccccc2o1 returned FBA Mtb inh 2, BH1578 lux ind inactive and GDH-TPI counter 10.
`COc1ccc(/C=C2\Oc3cc(OCC(=O)N4CCC[C@H]4C(=O)O)ccc3C2=O)cc1OC` gave FBA Mtb inh 1, BH1578 lux ind 0, BioA inh 0 and GDH-TPI counter 19.
For CC(=Cc1cccs1)C(=O)c1ccccc1 the results were FBA Mtb inh -1, BH1578 lux ind inactive and GDH-TPI counter 32*.
COCCOC(=O)N1C(=O)[C@@]2(c3ccccc31)[C@H](c1ccccc1OCCO)N1[C@H](c3ccccc3)[C@H](c3ccccc3)OC(=O)[C@H]1[C@@H]2C(=O)N1CCCCCCC1 was read as BioA inh -2.
Screening CC(C)OCCCNc1ncnc2c1[nH]c1ccccc12 returned FBA Mtb inh 18, BH1578 lux ind -6, BioA inh 6 and GDH-TPI counter 11.
Screening COCC(=O)Nc1ccc2c(c1)C(=O)N(C)C[C@H](OC)[C@H](C)CN(CC1CC1)[C@@H](C)CO2 returned BioA inh -1.
`O=C(C[C@@H]1C[C@H]2c3cc(NC(=O)c4cccnc4)ccc3O[C@H]2[C@@H](CO)O1)NCc1ccncc1` gave BioA inh 21.
COc1ccc(C2CC(c3ccc(Br)cc3)Nc3nc(N)nn32)cc1 (centres undefined) was read as FBA Mtb inh 2, BH1578 lux ind -1, BioA inh -1 and GDH-TPI counter 0.
Screening CCC(=O)N(CCc1ccccc1C)Cc1cc2ccc(C)cc2[nH]c1=O returned FBA Mtb inh 1, BH1578 lux ind inactive, BioA inh 0 and GDH-TPI counter 13.
CCC(C)(C)NC(=O)C(c1ccc(OC)cc1)N(C(=O)CCC(=O)Nc1cc(C)on1)c1cccc(F)c1 (centres undefined) was read as FBA Mtb inh 117*, BH1578 lux ind -2, BioA inh 0 and GDH-TPI counter 1.
`Cc1ccnc(N/C=C(/NC(=O)c2ccccc2)C(=O)N/N=C\c2ccc(Cl)cc2)n1` gave FBA Mtb inh -5, BH1578 lux ind inactive, BioA inh 22 and GDH-TPI counter 91*.
`C=CCn1c(C(C)NC(=O)c2cccc(C)c2)n[nH]c1=S` (centres undefined) gave FBA Mtb inh 2, BH1578 lux ind 0 and GDH-TPI counter 10.
Screening Cc1ccc2cc(COC(=O)c3ccco3)c(=O)[nH]c2c1 returned FBA Mtb inh 3, BH1578 lux ind 17*, BioA inh -2 and GDH-TPI counter 5.
For O=C(C(=O)c1cc(Br)ccc1O)c1cc(Br)ccc1O the results were FBA Mtb inh -2 and GDH-TPI counter 12.
CN(C)CCCn1c(N)c(C#N)c2nc3ccccc3nc21 was read as FBA Mtb inh 146*, BH1578 lux ind 0, BioA inh -10 and GDH-TPI counter 16.
For CCCC#Cc1cnc2c(c1)C(=O)N([C@H](C)CO)C[C@H](C)[C@H](CN(C)C(=O)c1cccc(F)c1)O2 the results were BioA inh 0.
For Cc1c(C2(O)CCCCC2)[nH]c2cnccc12 the results were FBA Mtb inh 127*, BH1578 lux ind inactive, BioA inh 0 and GDH-TPI counter 13.
`CCN1CCN(C(=O)c2cc(-c3ccc(Cl)s3)nc3ccccc23)CC1` gave FBA Mtb inh 118*, BH1578 lux ind 0, BioA inh 4 and GDH-TPI counter 21.
`Cc1ccc(NC(=O)c2cnn(-c3ccccc3)c2NC(=O)c2ccco2)cc1` gave FBA Mtb inh 181*, BH1578 lux ind inactive, BioA inh 0 and GDH-TPI counter 11.
`CCc1cc2c(=O)c(-c3nc4ccccc4n3C)coc2c(CN2CCCC(C)C2)c1O` (centres undefined) gave FBA Mtb inh 11, BH1578 lux ind -2, BioA inh 0 and GDH-TPI counter 34*.

From PubChem BioAssay
